Compound activity (PubChem BioAssay)
Only some compounds are listed: those with a hit (about 1.1% of all), similar ones and a draw of the others.
RN4220 kill: kills Staphylococcus aureus RN4220 | S. aureus RN4220 growth, OD600, 16 h | inhibition, % (no concentration beside the values) | hit rate 0.33% among 330,000 | AID 1259311; in the data active = inhibition above about 85%;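 also: plate controls were untreated cells for no effect and reference antibiotic for full effect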
PriA SSB inh: K. pneumoniae PriA-SSBct interaction inhibition; inhibition, % at 33 µM; hit rate 0.6% among 430,000; AlphaScreen SSBct-PriA binding, biotinylated peptide; AID 1272365; in the data active = inhibition mostly above about 37%, no sharp cut-off; inactive = mostly below about 20%;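 also: plate controls were negative control peptide for no effect and reference peptide for full effect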
Mtb hypoxia rep: inhibitors of hypoxia-regulated fluorescent reporter in Mycobacterium tuberculosis | hit rate 0.1% among 300,000 | fluorescence inhibition, % (test concentration not listed) | AID 1159583 | M. tuberculosis hypoxia-regulated fluorescent reporter, fluorescence; in the data active = fluorescence inhibition mostly above about 23%, no sharp cut-off; inactive = mostly below about 17%
ugtP null kill: kills S. aureus RN4220 lacking UgtP | growth inhibition, % (test concentration not listed) | S. aureus RN4220 ugtP deletion, OD600 growth, 16 h | AID 1259309 | hit rate 0.54% among 330,000; in the data active = growth inhibition above about 68%;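 also: plate controls were untreated wells for no effect and antibiotic for full effect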
Starred values were filed as active, the others as inactive; ! = a repeat was not active.

For CCCC(=O)Nc1cc(C)nn1-c1nc(CC)cc(=O)[nH]1 the results were PriA SSB inh 33.0.
Screening O=C(COC(=O)c1cc(Cl)nc(Cl)c1)NCCc1ccc(F)cc1 returned RN4220 kill 3.1, PriA SSB inh -4.7, Mtb hypoxia rep 25.5* and ugtP null kill 1.5.
`O=C(O)C(Cc1ccccc1)N1C(=O)c2c(Cl)c(Cl)c(Cl)c(Cl)c2C1=O` (configuration not stated) gave RN4220 kill 39.2, PriA SSB inh -1.1, Mtb hypoxia rep 2.8 and ugtP null kill 85.9*!.
Screening Cc1ccc([C@@H]2CC=C(C(=O)O)[C@H](c3ccc(C(C)(C)C)cc3)N2S(=O)(=O)c2ccc(C)cc2)cc1 returned RN4220 kill 45.2, PriA SSB inh 1.7, Mtb hypoxia rep -1.1 and ugtP null kill -1.0.
`N#Cc1nc(COc2ccc(Br)cc2)oc1N1CCCCCC1` gave RN4220 kill 32.6, PriA SSB inh 24.3 and ugtP null kill 18.9.
CC(=O)N1CCC(CN2CCCC2)CC1 was read as PriA SSB inh 38.0*.
Screening COc1ccc(Nc2nc(-c3ccccc3)nc3ccccc23)cc1 returned RN4220 kill 8.3, PriA SSB inh -54.7, Mtb hypoxia rep 6.4 and ugtP null kill 94.8*.
O=c1cnnc(NN=Cc2ccccn2)[nH]1 was read as RN4220 kill 0.7, PriA SSB inh 71.0*, Mtb hypoxia rep 4.4 and ugtP null kill 2.8.
`CCC1CCCCN1S(=O)(=O)c1ccc(C(=O)Nc2nnc(-c3ccccc3Cl)o2)cc1` (configuration not stated) gave RN4220 kill 98.9*, PriA SSB inh -11.8, Mtb hypoxia rep 4.7 and ugtP null kill 98.3*.
Nc1nc(-c2csc(N)n2)cs1 was read as PriA SSB inh 46.0*.
Screening CCOC(=O)c1nn(-c2ccc(C(F)(F)F)cc2)c(=O)c2c(NC(=O)c3ccc(C)c([N+](=O)[O-])c3)scc12 returned PriA SSB inh -1.0.
CCOc1ccc(NC(=O)c2csc3c2CCCC3)cc1 was read as PriA SSB inh 115.4*.
Cc1cc(NC(=O)C(=O)NCCc2ccc3c(c2)CCCN3C)c2ccccc2n1 was read as PriA SSB inh 42.0*.
For c1ccc(CSc2n[nH]c(-c3ccccn3)n2)cc1 the results were PriA SSB inh 59.5*.
Screening O=C(NC(=S)NCc1ccccc1)c1ccccc1F returned RN4220 kill 0.4, PriA SSB inh -48.3, Mtb hypoxia rep 11.9 and ugtP null kill 4.3.
For CCc1cc2c(=O)[nH]c(N3CCCC3)nc2s1 the results were PriA SSB inh 8.9.
CCCCCCCCn1c(NS(=O)(=O)c2ccccc2)c(S(=O)(=O)c2ccccc2)c2nc3ccccc3nc21 was read as PriA SSB inh 59.8*.
Screening CC(C)CC(=O)NC(=S)Nc1ccc(N2CCN(C(=O)c3cccs3)CC2)cc1 returned RN4220 kill 9.1, PriA SSB inh 2.4 and ugtP null kill 95.6*.
O=C(c1ccc2c(c1)OCCO2)N(CCCn1ccnc1)c1nc2ccc(F)cc2s1 was read as PriA SSB inh 37.0*.
Screening N#CC(C#N)=C1C=CC=CN1/C(=C\c1ccco1)C(=O)c1ccc(Cl)cc1 returned RN4220 kill 52.2, PriA SSB inh 3.3, Mtb hypoxia rep 16.6 and ugtP null kill 88.5*.
For CC(C)C(=O)Nc1ccc(N2CCN(C(=O)c3cccs3)CC2)cc1 the results were RN4220 kill 0.8, PriA SSB inh 2.5, Mtb hypoxia rep -95.9 and ugtP null kill 5.0.
`CC(=O)c1c(O)cc(O)c(C(C)=O)c1O` gave RN4220 kill 86.4*, PriA SSB inh -7.9 and ugtP null kill 88.7*.
For COC(=O)c1ccc(NC(=O)CSc2ccc3nnc(-c4ccccn4)n3n2)cc1 the results were PriA SSB inh -13.0.
`COc1ccc(CCn2c(NCc3ccco3)nc3c2c(=O)[nH]c(=O)n3C)cc1` gave RN4220 kill 2.9, PriA SSB inh -14.3 and ugtP null kill 7.7.
For O=C(Nc1nc2c(s1)CCCC2)c1cc2cc([N+](=O)[O-])ccc2s1 the results were PriA SSB inh 7.0.
Screening Cc1ncc(C[n+]2csc(CCOC(=O)CC34CC5CC(CC(C5)C3)C4)c2C)c(N)n1 returned RN4220 kill -0.8, PriA SSB inh -1.8, Mtb hypoxia rep -4.4 and ugtP null kill -3.9.
Screening O=S(=O)(NCC1(Sc2ccccc2)CCOCC1)c1ccc(C(F)(F)F)cc1 returned PriA SSB inh -9.0.
For COc1ccc(C(=O)Nc2nc(-c3ccccn3)cs2)cc1OC the results were PriA SSB inh 113.5*.
Cc1nn(-c2ccc([N+](=O)[O-])cc2)c2c1C(c1ccc(OC(F)F)cc1)N1C(=N2)C(=O)Nc2ccccc21 (configuration not stated) was read as PriA SSB inh -19.1.
FC(F)(F)c1ccc2c(c1)N(CCCN1CCN(CCCl)CC1)c1ccccc1S2 was read as RN4220 kill 100.4*, PriA SSB inh 7.4 and ugtP null kill 100.7*.
`CC(C)(C)C1CCc2c(sc3nc(CCC(=O)N4CCN(c5ccccn5)CC4)[nH]c(=O)c23)C1` (configuration not stated) gave PriA SSB inh -30.0.
Screening c1ccc(-c2nn[nH]n2)nc1 returned RN4220 kill 3.1, PriA SSB inh 107.0*!, Mtb hypoxia rep 5.4 and ugtP null kill 1.1.
O=C(CN1CCN(c2ccccc2F)CC1)N1CCc2ccccc21 was read as RN4220 kill 3.4, PriA SSB inh -12.3, Mtb hypoxia rep 19.2 and ugtP null kill 7.5.
Screening COc1ccc(-c2cnc(SCC#N)n2C)cc1 returned PriA SSB inh -11.0.
For CCOc1ccccc1NC(=O)CSc1nc2c(-c3ccccc3)csc2c(=O)n1C the results were PriA SSB inh -20.0.
For CCc1cc(=O)[nH]c(-n2nc(C)cc2NC(=O)COC)n1 the results were PriA SSB inh 39.0*.
For COc1ccc(NC(=O)c2c(O)c(C)c(C)[nH]c2=O)cc1Cl the results were PriA SSB inh -2.0.
`COc1ccc(C=NNC(=O)COc2cc(C)cc(C)c2)cc1COC(C)=O` gave RN4220 kill 0.0, PriA SSB inh -11.2, Mtb hypoxia rep 6.6 and ugtP null kill 93.4*.
`OCCN1CCN(CCCN2c3ccccc3Sc3ccc(C(F)(F)F)cc32)CC1` gave RN4220 kill -1.4, PriA SSB inh 9.7, Mtb hypoxia rep 15.6 and ugtP null kill -6.4.
For OC(COc1ccc(C23CC4CC(CC(C4)C2)C3)cc1)C[N+]1(Cc2ccccc2)CCOCC1 (configuration not stated) the results were PriA SSB inh 45.0*.
O=C(Nc1ccc(NC(=S)NC(=O)c2ccccc2F)cc1)c1cccs1 was read as RN4220 kill 3.7, PriA SSB inh -1.9 and ugtP null kill 75.6.
`COC(=O)c1ccc(C(=O)Nc2ccc(N)cc2N)cc1` gave RN4220 kill -11.9, PriA SSB inh 39.6*, Mtb hypoxia rep 15.3 and ugtP null kill -6.6.
For COc1ccc(CN(C)C(=O)c2cccc(S(=O)(=O)N3CCCc4ccccc43)c2)c(OC)c1OC the results were RN4220 kill 5.7, PriA SSB inh -5.4, Mtb hypoxia rep 27.7* and ugtP null kill 0.8.
For O=C(O)c1cc(N2CCCC2)ccn1 the results were PriA SSB inh -2.6.
For c1ccc2c(-c3cc(C4CCNCC4)[nH]n3)cccc2c1 the results were RN4220 kill 1.7, PriA SSB inh 39.0*, Mtb hypoxia rep 13.5 and ugtP null kill -0.4.
